Holding throughout (test): DAPPL (digital affinity profiling via proximity ligation, sequencing); 10 mM Tris-HCl pH 7.5, 50 mM NaCl, 1 mM DTT, 4% glycerol, room temperature, 30 min; GST-TFs on glutathione beads, 16-mer random dsDNA library, 0.1% formaldehyde crosslink after washing; high values mean tight binding
In one test the target is T1, FEV (Homo sapiens, UniProt Q99581 1-238).
T1 sequence: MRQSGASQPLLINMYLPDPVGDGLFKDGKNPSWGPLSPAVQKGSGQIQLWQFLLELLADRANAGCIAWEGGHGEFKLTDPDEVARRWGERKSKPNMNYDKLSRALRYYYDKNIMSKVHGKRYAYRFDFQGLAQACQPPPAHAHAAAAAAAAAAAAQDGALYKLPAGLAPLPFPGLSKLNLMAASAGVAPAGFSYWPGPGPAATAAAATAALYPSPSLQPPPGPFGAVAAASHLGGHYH
The following applies: protein: recombinant; tags: N-terminal GST; dsDNA, one strand shown. The method in brief:
(§1)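 In yeast, human transcription factors were expressed with a GST fusion, then pulled down on glutathione beads and given DNA barcodes. Pooled with a tag-only sample, they were exposed to 200 nmole of a 16-mer random double-stranded DNA library (Tris/NaCl/DTT/glycerol buffer, room temperature, 30 min), washed, crosslinked with 0.1% formaldehyde, proximity-ligated using BsaI/T4 ligase for 1 h at 37 °C, PCR-amplified and read on an Illumina NextSeq500. Each hexamer's frequency of reads for a factor, divided by the matching frequency for the tag-only sample, gives the binding signal.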

In a further test the target is ETV5 (Homo sapiens, UniProt P41161 1-510). The following applies: protein: recombinant; tags: N-terminal GST; dsDNA, one strand shown. The method in brief: as §1
In the next test the target is HSF1 (Homo sapiens, UniProt Q00613 1-529). As to conditions: protein: recombinant; tags: N-terminal GST; chain copies: 3; dsDNA, one strand shown. The method in brief: as §1
The target of a further test is T2, SPIC (Homo sapiens, UniProt Q8N5J4 1-248).
T2 sequence: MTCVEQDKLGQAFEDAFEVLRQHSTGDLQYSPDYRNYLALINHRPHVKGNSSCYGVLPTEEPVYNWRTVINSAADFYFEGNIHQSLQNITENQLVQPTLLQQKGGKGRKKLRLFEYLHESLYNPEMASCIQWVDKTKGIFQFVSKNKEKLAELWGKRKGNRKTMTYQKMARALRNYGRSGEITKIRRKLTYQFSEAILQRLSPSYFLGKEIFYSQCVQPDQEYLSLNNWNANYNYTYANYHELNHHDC
As to conditions: protein: recombinant; tags: N-terminal GST; dsDNA, one strand shown. A digest of the protocol: as §1

Another test has as its target ELF4 (Homo sapiens, UniProt Q99607 1-663). The following applies: protein: recombinant; tags: N-terminal GST; dsDNA, one strand shown. A digest of the protocol: as §1
A further test concerns the target T3, ELK4 (Homo sapiens, UniProt P28324-2 1-405).
T3 sequence: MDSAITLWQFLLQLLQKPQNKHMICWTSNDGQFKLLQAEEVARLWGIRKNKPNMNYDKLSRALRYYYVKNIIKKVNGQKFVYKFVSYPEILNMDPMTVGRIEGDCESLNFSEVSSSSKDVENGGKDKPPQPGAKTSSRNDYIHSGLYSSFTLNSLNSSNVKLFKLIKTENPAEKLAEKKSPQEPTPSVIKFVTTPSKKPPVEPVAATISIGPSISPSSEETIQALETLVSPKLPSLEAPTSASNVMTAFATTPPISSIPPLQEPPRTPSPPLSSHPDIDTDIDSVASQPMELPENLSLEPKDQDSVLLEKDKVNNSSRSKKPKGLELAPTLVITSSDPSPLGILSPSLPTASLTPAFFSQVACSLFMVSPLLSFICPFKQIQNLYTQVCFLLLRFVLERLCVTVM
The following applies: protein: recombinant; tags: N-terminal GST; dsDNA, one strand shown. A digest of the protocol:
as §1

For another test, the target named is T4, ETV2 (Homo sapiens, UniProt O00321 1-342).
T4 sequence: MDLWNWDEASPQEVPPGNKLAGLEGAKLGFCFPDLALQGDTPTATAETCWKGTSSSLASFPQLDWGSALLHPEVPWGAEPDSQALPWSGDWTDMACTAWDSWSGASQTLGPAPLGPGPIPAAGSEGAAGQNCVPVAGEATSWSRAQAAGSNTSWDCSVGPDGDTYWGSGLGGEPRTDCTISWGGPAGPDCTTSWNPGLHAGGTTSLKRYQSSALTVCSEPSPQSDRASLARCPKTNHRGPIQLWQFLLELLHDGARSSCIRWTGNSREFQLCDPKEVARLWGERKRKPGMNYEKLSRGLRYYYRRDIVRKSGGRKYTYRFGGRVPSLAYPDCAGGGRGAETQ
The following applies: protein: recombinant; tags: N-terminal GST; dsDNA, one strand shown. A digest of the protocol:
as §1

In a further test the target is T5, ELF3 (Homo sapiens, UniProt P78545 1-371).
T5 sequence: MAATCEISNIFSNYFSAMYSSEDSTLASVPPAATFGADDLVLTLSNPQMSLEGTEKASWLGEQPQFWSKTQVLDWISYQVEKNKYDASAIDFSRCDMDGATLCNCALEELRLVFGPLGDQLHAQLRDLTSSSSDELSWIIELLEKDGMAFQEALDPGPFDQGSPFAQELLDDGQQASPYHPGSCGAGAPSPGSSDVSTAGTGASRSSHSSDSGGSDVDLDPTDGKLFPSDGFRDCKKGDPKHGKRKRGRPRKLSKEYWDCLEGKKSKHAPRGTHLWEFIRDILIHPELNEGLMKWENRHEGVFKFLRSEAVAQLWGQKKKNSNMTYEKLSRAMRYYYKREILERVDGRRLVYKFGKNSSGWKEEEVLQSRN
The following applies: protein: recombinant; tags: N-terminal GST; dsDNA, one strand shown. A digest of the protocol: as §1

The target in another test is CRX (Homo sapiens, UniProt O43186 1-299). The following applies: protein: recombinant; tags: N-terminal GST; dsDNA, one strand shown. A digest of the protocol:
as §1

A further test has as its target ETV1 (Homo sapiens, UniProt P50549 1-477). As to conditions: protein: recombinant; tags: N-terminal GST; dsDNA, one strand shown. A digest of the protocol: as §1
The target of a further test is T6, ERF (Homo sapiens, UniProt P50548 1-548).
T6 sequence: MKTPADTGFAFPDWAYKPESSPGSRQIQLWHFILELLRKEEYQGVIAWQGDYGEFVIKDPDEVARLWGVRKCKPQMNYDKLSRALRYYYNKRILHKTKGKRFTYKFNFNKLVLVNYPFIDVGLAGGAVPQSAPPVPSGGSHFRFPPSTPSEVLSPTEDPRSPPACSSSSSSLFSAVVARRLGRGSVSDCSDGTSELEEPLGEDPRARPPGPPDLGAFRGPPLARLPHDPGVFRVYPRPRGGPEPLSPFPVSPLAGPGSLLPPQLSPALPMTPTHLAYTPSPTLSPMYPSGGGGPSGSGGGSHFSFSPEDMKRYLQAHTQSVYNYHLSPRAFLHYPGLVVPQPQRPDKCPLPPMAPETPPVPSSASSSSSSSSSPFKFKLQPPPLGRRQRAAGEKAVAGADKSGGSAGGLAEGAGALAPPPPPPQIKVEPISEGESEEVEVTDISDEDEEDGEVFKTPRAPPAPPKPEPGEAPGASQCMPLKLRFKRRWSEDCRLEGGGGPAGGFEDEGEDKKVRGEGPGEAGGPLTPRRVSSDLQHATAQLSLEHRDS
As to conditions: protein: recombinant; tags: N-terminal GST; dsDNA, one strand shown. The method in brief:
as §1

In a further test the target is T7, ETV3L (Homo sapiens, UniProt Q6ZN32 1-361).
T7 sequence: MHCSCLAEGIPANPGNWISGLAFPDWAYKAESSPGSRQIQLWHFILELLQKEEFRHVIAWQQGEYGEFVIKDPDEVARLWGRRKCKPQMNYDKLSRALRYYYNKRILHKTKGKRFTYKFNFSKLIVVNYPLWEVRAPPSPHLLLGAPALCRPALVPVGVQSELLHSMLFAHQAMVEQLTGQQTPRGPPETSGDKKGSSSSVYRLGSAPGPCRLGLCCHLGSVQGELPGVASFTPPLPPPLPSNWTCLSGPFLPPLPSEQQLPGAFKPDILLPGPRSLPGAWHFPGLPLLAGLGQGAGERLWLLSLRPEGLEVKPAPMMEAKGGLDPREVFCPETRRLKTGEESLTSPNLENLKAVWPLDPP
The following applies: protein: recombinant; tags: N-terminal GST; dsDNA, one strand shown. The method in brief:
as §1

For the next test, the target named is T8, ETS2 (Homo sapiens, UniProt P15036 1-469).
T8 sequence: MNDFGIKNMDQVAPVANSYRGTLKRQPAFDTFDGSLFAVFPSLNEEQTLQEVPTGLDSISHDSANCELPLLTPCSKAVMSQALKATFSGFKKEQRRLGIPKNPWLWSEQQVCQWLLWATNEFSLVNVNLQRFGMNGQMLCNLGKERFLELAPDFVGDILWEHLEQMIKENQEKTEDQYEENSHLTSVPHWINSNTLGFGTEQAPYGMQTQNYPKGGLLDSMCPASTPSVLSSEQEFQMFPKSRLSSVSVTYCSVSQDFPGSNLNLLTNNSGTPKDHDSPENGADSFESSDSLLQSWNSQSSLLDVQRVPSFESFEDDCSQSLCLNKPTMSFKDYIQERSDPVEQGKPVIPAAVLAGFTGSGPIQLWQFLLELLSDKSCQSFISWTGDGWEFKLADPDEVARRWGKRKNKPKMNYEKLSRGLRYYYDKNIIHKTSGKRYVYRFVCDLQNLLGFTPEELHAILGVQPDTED
The following applies: protein: recombinant; tags: N-terminal GST; dsDNA, one strand shown. A digest of the protocol:
as §1

The target of a further test is T9, SPDEF (Homo sapiens, UniProt O95238 1-335).
T9 sequence: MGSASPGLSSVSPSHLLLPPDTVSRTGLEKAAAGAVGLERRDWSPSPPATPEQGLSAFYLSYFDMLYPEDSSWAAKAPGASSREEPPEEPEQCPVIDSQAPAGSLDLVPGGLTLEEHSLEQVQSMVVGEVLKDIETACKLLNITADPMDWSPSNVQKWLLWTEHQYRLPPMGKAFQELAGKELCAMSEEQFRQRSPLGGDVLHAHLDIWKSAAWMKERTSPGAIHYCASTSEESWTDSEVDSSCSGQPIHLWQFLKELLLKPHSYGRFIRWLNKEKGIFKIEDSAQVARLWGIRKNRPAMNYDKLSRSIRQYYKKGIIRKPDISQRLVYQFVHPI
The following applies: protein: recombinant; tags: N-terminal GST; dsDNA, one strand shown. The method in brief:
as §1

The target of a further test is T10, ETV7 (Homo sapiens, UniProt Q9Y603 1-341).
T10 sequence: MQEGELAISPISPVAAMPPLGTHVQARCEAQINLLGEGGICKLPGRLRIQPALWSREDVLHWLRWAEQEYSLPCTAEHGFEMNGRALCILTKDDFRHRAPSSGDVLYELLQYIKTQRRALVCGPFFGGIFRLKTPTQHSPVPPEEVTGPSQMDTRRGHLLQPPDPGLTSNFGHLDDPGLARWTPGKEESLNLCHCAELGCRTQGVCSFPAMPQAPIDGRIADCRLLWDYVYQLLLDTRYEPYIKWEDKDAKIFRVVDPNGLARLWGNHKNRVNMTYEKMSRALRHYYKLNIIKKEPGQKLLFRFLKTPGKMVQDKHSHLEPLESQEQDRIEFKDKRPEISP
The following applies: protein: recombinant; tags: N-terminal GST; dsDNA, one strand shown. A digest of the protocol: as §1

Another test concerns the target T11, ELF5 (Homo sapiens, UniProt Q9UKW6-2 1-255).
T11 sequence: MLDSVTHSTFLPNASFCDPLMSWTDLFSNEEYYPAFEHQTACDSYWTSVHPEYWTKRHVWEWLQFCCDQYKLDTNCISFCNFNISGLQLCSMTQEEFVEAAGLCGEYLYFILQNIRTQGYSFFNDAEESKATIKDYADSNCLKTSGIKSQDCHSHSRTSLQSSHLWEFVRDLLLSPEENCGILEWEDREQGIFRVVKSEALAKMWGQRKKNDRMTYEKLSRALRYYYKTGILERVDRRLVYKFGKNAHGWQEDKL
As to conditions: protein: recombinant; tags: N-terminal GST; dsDNA, one strand shown. The method in brief: as §1

For a further test, the target named is T12, ETV3 (Homo sapiens, UniProt P41162-2 1-143).
T12 sequence: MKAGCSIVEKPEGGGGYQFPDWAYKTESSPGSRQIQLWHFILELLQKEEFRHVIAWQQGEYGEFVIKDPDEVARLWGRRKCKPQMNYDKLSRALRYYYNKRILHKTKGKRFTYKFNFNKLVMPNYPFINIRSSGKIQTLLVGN
The following applies: protein: recombinant; tags: N-terminal GST; dsDNA, one strand shown. The method in brief: as §1

The next test concerns the target ETV6 (Homo sapiens, UniProt P41212 1-452). As to conditions: protein: recombinant; tags: N-terminal GST; dsDNA, one strand shown. A digest of the protocol:
as §1

Sequence of HSF1 (Q00613 whole entry): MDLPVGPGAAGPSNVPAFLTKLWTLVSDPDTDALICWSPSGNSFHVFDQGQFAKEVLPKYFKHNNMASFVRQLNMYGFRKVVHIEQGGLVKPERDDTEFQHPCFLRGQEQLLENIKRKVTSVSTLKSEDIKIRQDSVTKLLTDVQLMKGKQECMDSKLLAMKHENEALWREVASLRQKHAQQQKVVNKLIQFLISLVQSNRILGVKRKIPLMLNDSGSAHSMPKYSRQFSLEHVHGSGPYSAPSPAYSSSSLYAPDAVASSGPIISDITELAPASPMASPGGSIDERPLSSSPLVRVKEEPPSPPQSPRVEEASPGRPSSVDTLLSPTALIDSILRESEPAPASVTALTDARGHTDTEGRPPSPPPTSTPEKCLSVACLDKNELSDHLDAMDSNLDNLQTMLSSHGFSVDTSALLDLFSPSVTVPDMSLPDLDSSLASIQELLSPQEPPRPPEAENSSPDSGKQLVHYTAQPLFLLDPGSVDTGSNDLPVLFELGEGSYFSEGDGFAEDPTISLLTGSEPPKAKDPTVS
Sequence of ELF4 (Q99607 whole entry): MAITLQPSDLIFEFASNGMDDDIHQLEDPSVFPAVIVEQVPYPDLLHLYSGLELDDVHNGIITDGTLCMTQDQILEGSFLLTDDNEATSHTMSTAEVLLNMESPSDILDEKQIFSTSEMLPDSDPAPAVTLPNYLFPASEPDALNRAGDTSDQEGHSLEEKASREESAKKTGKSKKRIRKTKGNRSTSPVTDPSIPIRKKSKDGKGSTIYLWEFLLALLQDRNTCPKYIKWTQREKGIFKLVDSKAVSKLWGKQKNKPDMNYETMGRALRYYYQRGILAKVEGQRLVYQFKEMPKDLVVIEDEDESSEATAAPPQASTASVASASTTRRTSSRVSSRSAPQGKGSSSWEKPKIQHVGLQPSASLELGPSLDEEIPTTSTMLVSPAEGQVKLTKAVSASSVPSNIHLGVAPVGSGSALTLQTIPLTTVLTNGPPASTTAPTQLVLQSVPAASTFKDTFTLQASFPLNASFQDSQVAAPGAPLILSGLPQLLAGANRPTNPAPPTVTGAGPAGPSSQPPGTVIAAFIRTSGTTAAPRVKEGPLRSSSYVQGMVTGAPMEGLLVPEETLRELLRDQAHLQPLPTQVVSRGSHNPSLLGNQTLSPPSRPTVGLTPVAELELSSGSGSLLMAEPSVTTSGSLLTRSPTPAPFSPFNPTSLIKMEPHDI
Sequence of ETV5 (P41161 whole entry): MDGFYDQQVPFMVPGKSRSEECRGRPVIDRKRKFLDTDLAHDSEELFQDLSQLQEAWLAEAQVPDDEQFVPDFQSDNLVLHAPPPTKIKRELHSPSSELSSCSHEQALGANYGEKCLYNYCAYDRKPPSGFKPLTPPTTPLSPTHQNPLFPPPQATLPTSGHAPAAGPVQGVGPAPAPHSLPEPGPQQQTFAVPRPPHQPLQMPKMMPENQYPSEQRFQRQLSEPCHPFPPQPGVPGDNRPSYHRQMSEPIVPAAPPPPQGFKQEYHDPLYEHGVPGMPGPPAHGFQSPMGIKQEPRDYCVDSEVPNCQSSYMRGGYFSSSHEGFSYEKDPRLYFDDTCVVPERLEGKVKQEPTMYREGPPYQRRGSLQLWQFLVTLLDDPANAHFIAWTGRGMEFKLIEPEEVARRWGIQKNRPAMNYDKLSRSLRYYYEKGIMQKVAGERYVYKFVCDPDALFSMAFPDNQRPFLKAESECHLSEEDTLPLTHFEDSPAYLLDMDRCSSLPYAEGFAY
Sequence of ETV6 (P41212 whole entry): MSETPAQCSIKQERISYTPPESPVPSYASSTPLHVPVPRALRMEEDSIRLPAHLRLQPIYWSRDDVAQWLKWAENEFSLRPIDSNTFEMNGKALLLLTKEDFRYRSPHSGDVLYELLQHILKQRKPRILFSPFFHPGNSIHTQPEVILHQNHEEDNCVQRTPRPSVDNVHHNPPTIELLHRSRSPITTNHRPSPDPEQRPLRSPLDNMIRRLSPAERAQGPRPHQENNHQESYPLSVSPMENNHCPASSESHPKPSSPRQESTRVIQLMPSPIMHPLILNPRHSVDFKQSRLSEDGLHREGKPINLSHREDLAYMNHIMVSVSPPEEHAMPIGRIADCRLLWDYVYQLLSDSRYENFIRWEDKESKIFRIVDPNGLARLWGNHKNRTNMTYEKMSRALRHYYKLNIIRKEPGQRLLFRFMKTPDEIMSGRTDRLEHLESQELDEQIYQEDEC
Sequence of CRX (O43186 whole entry): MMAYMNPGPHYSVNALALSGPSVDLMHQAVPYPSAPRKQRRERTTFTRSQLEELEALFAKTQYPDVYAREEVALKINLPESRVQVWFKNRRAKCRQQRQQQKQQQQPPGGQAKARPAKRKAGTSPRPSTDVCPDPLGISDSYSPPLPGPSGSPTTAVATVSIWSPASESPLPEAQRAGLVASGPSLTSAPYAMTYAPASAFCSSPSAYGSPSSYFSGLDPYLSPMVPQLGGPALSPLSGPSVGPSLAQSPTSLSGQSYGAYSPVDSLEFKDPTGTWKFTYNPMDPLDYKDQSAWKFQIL
Sequence of ETV1 (P50549 whole entry): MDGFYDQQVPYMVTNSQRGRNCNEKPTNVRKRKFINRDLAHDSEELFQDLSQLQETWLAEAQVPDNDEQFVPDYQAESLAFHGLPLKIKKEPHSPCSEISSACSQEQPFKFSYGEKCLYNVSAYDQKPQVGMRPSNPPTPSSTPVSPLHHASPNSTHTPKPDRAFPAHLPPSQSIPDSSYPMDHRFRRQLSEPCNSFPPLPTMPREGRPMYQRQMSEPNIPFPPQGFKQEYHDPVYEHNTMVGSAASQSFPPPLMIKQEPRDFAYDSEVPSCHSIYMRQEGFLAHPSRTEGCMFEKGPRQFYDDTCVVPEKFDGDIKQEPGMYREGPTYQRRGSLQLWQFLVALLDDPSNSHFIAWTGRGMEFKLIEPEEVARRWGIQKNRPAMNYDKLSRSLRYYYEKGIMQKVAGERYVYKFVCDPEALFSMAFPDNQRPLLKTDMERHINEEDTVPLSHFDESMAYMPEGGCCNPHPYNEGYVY

For the sequence AGCTAT, the binding signal with FEV is 1.16 fold enrichment (6-mer frequency, TF over GST control); in the test with ETV5, 1.16 fold enrichment (6-mer frequency, TF over GST control); in the test with HSF1, 1.12 fold enrichment (6-mer frequency, TF over GST control); in the test with SPIC it was 1.15 fold enrichment (6-mer frequency, TF over GST control); in the test with ELF4 it was 1.15 fold enrichment (6-mer frequency, TF over GST control); with ELK4, 1.27 fold enrichment (6-mer frequency, TF over GST control). Besides, the binding signal is 1.2 fold enrichment (6-mer frequency, TF over GST control) with ETV2; 1.2 fold enrichment (6-mer frequency, TF over GST control) with ELF3; 1.27 fold enrichment (6-mer frequency, TF over GST control) with CRX; 1.2 fold enrichment (6-mer frequency, TF over GST control) with ETV1; 1.17 fold enrichment (6-mer frequency, TF over GST control) with ERF; 1.17 fold enrichment (6-mer frequency, TF over GST control) with ETV3L. Moreover, the binding signal was 1.11 fold enrichment (6-mer frequency, TF over GST control) with ETS2; 1.14 fold enrichment (6-mer frequency, TF over GST control) in the test with SPDEF; 1.13 fold enrichment (6-mer frequency, TF over GST control) in the test with ETV7; 1.12 fold enrichment (6-mer frequency, TF over GST control) with ELF5; 1.13 fold enrichment (6-mer frequency, TF over GST control) with ETV3; 1.08 fold enrichment (6-mer frequency, TF over GST control) with ETV6.

The values are drawn from PMC7862700, “An all-to-all approach to the identification of sequence-specific readers for epigenetic DNA modifications on cytosine”.
